Data on 33 molecules can be found in PubChem BioAssay (NCATS).

Assay [1] in a line: Primary fluorescence-based thiol-reactive (MSTI) qHTS assay for identification of artifact compounds. (AID 1845221). Further: nearly all actives have a fitted effect of over 65% in size. Further: potency means the concentration at half of the fitted maximal effect. The method in brief: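 Probe: MSTI 4 uM, PBS pH 7.4, 2% DMSO. Incubation 1 h, RT, light-protected. Readout fluorescence 525/598 nm.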
For assay [2], the system named is Nanoluciferase (engineered Oplophorus gracilirostris luciferase). As to the kind of experiment: Primary Nanoluciferase (NLuc) qHTS assay for identification of artifact compounds. (AID 1845222).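 Further: NLuc secreted into diluted conditioned medium of S16 cells; series mostly up to about 54 µM; 0% = DMSO and -100% = no enzyme.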 The method in brief: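 Concentration-response data were obtained by luminescence after 5 min with Nano-Glo substrate at 1:100. The enzyme was diluted S16 NLuc-expressing cell medium, preincubated with compound for 15 min at RT. Curves were fitted with a 4-parameter Hill model.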

Assay [3] in a line: Primary redox qHTS assay for identification of artifact compounds. (AID 1845223).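 Further: 0% = DMSO and 100% = reference compound.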 The method in brief:
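Redox-cycling detection via DTT (250 uM final) oxidation coupled to Amplex Red (25 uM)/HRP (250 mU/mL) in HBSS. 15 min preincubation plus 30 min after DTT, room temperature. Ex/Em 525/598 nm; 4-parameter Hill fit against DMSO and 10 uM DA3003.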
(In qHTS, concentration-response curves come from the screen itself.)

Assay [4] concerns the target Cytochrome P450 2D6 (Homo sapiens) (UniProt P10635). The assay is described as follows: qHTS for inhibitors of CYP2D6 against the NCATS DSHEA and TCM libraries (AID 1919972). Further: on the % scale 0 is the no-effect control and ±100 the full control effect. The method in brief: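 qHTS, concentration–response format with most substances from 19.5 nM. CYP2D6 + pro-luciferin substrate, 15 min with compound, then 1x NADPH regen, 30–45 min RT dark. Glo detection 30 min, luminescence. Quinidine control.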

Assay [5] has as its target Cytochrome P450 2C9 (Homo sapiens) (UniProt P11712). The assay is described as follows: qHTS for inhibitors of CYP2C9 against the NCATS DSHEA and TCM libraries (AID 1919973).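 Further: luminogenic pro-luciferin CYP2C9 substrate turned into luciferin with NADPH regeneration; series mostly up to about 34 µM; on the % scale 0 is the no-effect control and ±100 the full control effect.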 The method in brief: (§1)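 Substances were tested against enzyme with a pro-luciferin substrate; minus-enzyme wells served as background. After NADPH-initiated oxidation (30-45 min, RT), light was generated with P450-Glo reagent.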

The target in assay [6] is Cytochrome P450 2C19 (Homo sapiens) (UniProt P33261). As to the kind of experiment: qHTS for inhibitors of CYP2C19 against the NCATS DSHEA and TCM libraries (AID 1919974).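 Further: luminescence from luciferin released by CYP2C19 oxidation of a pro-luciferin substrate; on the % scale 0 is the no-effect control and ±100 the full control effect.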 The method in brief: as §1
Cytochrome P450 2C19 (Homo sapiens), sequence (P33261 whole entry, looked up): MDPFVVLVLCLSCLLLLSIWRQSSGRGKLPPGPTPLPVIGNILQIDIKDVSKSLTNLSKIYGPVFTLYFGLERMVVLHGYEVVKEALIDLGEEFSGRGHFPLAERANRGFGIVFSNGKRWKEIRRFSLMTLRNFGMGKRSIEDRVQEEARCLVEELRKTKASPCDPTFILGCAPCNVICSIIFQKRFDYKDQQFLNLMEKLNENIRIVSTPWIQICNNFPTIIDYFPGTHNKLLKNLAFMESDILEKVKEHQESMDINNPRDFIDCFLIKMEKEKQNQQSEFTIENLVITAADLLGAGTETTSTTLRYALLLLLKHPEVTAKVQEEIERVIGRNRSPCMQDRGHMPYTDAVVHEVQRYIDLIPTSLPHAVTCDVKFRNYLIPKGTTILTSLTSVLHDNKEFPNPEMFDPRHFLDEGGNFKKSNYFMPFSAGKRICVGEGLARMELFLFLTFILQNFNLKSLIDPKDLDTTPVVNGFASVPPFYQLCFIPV
Assay [7] in a line: KB-3-1 P-gp reporter qHTS against the NCATS DSHEA and TCM libraries (AID 1919975). Further: 0% is about no effect. The method in brief:
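72 h exposure of KB-3-1 cells (DMEM, 10% FBS) to DSHEA/TCM samples, concentration-response; cell viability measured as CellTiter-Glo luminescence after 30 min at room temperature.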

The target of assay [8] is Cytochrome P450 1A2 (Homo sapiens) (UniProt P05177). The assay is described as follows: qHTS for inhibitors of CYPIA2 against the NCATS DSHEA and TCM libraries (AID 1919976). Further: series mostly up to about 37 µM; on the % scale 0 is the no-effect control and ±100 the full control effect. The method in brief:
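Luminescence read-out: pro-luciferin converted to D-luciferin by CYP1A2, detected with P450-Glo reagent after 30 min RT. Enzyme plus substrate got compounds for 15 min RT; NADPH regeneration solution (final 1x) started a 30-45 min reaction, light-protected.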

Assay [9] in a line: qHTS Counterscreen for compound interference against the NCATS DSHEA and TCM libraries (AID 1919978). Further: % of control where 0% means no effect. The following applies: firefly luciferase detection reagent interference, luminescence. The method in brief:
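Read-out is luminescence after 30 min at RT with luciferin detection reagent. Before that, compounds (19.5 nM to 39.8 uM final) sat 15 min at RT with 1 uM D-luciferin or 100 mM potassium phosphate buffer. PTC124 served as intraplate control.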

A number with no mark means an inactive call. Results filed as inconclusive are left out. Calls of active or inactive are those of the source. The call rests on the fitted dose curve; in most records, active means well fitted curve in the direction sought with a large enough effect; inconclusive means small, poorly fitted or top-dose-only effect, or another doubt; inactive means no such curve, though single readings can be large; an effect the other way counts as inactive or inconclusive.

Cytochrome P450 2D6 (Homo sapiens), sequence (P10635 whole entry, looked up): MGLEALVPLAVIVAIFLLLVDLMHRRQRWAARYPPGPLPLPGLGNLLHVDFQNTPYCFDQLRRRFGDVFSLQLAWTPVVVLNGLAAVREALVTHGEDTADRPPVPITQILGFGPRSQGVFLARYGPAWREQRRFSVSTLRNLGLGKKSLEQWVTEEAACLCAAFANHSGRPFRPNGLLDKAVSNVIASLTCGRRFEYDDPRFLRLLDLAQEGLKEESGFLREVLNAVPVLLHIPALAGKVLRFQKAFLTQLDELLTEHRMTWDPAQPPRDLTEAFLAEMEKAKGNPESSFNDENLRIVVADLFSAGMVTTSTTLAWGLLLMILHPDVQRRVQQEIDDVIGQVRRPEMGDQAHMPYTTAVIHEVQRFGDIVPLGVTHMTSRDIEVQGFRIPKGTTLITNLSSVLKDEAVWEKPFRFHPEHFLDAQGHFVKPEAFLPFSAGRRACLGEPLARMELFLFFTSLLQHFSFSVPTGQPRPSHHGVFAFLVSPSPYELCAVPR
Cytochrome P450 2C9 (Homo sapiens), sequence (P11712 whole entry, looked up): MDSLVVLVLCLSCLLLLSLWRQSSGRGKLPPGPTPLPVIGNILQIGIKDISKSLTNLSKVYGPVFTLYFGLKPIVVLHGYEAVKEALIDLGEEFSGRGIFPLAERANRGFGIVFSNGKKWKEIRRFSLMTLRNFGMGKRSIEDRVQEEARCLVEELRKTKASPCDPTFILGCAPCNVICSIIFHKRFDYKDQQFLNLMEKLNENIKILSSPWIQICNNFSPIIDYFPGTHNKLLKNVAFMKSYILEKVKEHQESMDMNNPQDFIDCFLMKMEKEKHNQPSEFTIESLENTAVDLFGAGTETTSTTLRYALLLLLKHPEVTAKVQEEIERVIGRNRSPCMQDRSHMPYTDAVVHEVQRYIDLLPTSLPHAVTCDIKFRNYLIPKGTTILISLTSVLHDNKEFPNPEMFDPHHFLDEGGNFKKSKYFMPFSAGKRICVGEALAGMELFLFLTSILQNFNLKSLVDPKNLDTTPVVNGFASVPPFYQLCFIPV
Cytochrome P450 1A2 (Homo sapiens), sequence (P05177 whole entry, looked up): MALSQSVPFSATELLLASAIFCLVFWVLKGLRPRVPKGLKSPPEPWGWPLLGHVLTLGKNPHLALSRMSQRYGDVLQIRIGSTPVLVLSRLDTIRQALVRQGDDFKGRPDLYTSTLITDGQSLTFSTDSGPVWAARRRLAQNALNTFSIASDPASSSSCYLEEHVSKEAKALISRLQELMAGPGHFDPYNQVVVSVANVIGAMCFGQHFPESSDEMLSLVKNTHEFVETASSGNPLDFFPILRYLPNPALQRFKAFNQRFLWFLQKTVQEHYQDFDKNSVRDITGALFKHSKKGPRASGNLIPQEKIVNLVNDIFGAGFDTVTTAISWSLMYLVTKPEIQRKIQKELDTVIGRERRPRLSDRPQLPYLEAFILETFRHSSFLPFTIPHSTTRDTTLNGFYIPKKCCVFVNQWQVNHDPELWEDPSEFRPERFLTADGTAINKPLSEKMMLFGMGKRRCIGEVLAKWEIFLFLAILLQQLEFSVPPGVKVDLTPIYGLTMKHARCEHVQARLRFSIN

With `COc1cc([C@@H]2Oc3c(OC)cc(CCCO)cc3[C@@H]2CO[C@@H]2O[C@H](CO)[C@@H](O)[C@H](O)[C@H]2O)ccc1O`, the Potency in assay [1] was 4.12 µM (active). Further, the Potency entry in assay [2] and in [3] was “inactive” in each case.
Regarding `CC(C)NC[C@H](O)COc1ccc(CCOCC2CC2)cc1`, the Potency result in [1], in [2] and in [3] was “inactive” in each case.
On to `C[C@H]1[C@H](C)CC[C@]2(C(=O)O)CC[C@]3(C)C(=CC[C@@H]4[C@@]5(C)C[C@@H](O)[C@H](O)[C@@](C)(CO)[C@@H]5CC[C@]43C)[C@H]12`, for which the outcome in [4], in [7] and in assay [8] was inactive. The Potency result in assay [5] and in [6] was “inactive” throughout. Moreover, the max response in [9] is 2.22%.
Regarding `C/C(=C/CO)CC[C@@H]1[C@@]2(C)CCC[C@](C)(C(=O)O)C2CC[C@@]1(C)O` (some centres not stated), the Potency entry in assay [2] and in [3] was “inactive” in each case.
Consider `CC(=O)O[C@H]1[C@H](Oc2ccccc2COC(=O)C2(O)C=CCCC2=O)O[C@H](CO)[C@@H](O)[C@@H]1O` (some centres not stated), for which the Potency entry in assay [2] and in assay [3] was “inactive” each time.
Take `COc1cc(C(O)C(CO)Oc2ccc(CCCO[C@@H]3O[C@@H](C)[C@H](O)[C@@H](O)[C@H]3O)cc2OC)ccc1O` (some centres not stated): the Potency entry in [2] and in assay [3] was “inactive” each time.
For the molecule `CC1=C(C)C(=O)OC(C(C)C2C(O)CC3C4C5OC5C5(O)CC(OC6OC(CO)C(O)C(O)C6O)CC(O)C5(C)C4CCC32C)C1` (configuration not stated), the Potency result in assay [2] and in assay [3] was “inactive” each time.
As for `CN1CCC(c2c[nH]c3ccc(NC(=O)c4ccc(F)cc4)cc23)CC1`, the Potency result in [2] and in assay [3] was “inactive” throughout.
Take `CC1CCC2(C)C(CC(O)C(O)C23CO3)C1(C)CCC1=CC(=O)OC1O` (configuration not stated): the Potency result in [2] and in assay [3] was “inactive” in each case.
For the molecule `CC1(C)CC2C(C1)C1(C)CCC13OC3(CO)C2O` (configuration not stated), the Potency entry in assay [2] and in assay [3] was “inactive” throughout.
As for `COC(=O)C12C(=O)C(C)=C(O)C1(C)C(C)=CC1C34CCC(OC3=O)C(C)(C)C4CCC12C` (configuration not stated), the Potency result in assay [2] and in assay [3] was “inactive” in each case.
With `CCc1nc(C(N)=O)c(Nc2ccc(N3CCC(N4CCN(C)CC4)CC3)c(OC)c2)nc1NC1CCOCC1`, the Potency entry in assay [2] and in assay [3] was “inactive” each time.
Take `COC(=O)CC1(O)C(=O)Nc2ccccc21` (configuration not stated): the Potency result in [2] and in assay [3] was “inactive” in each case.
Turning to `C=C1C(=O)OC2CC(C)=C(C(C)CCCO[C@@H]3O[C@H](CO)[C@@H](O)[C@H](O)[C@H]3O)C(O)C12` (some centres not stated), the Potency result in [2] and in assay [3] was “inactive” each time.
Regarding `CC1(C)CCC[C@@]2(C)[C@H]1[C@H](O)C=C1COC(=O)[C@@]12O`, the Potency result in assay [2] and in assay [3] was “inactive” throughout.
As for `C#Cc1cnc2[nH]c(=O)n(C(CC)CC)c2n1`, the Potency result in assay [2] and in assay [3] was “inactive” each time.
As to `COc1ccc2c(c1O)OC[C@H]1c3ccc(O)cc3O[C@@H]21`, the Potency entry in [2] and in assay [3] was “inactive” in each case.
Turning to `CC1CCC2C(C)(C)C(O)CCC2(C)C12Cc1c(O)cc3c(c1O2)CN=C3N` (configuration not stated), the Potency result in assay [2] and in [3] was “inactive” in each case.
As for `Cc1cn2c(N)c(Cl)cc(C(=O)NCC3CCN(CC(C)C)CC3)c2n1`, the Potency result in assay [2] and in assay [3] was “inactive” throughout.
`CC1[C@@H](O)[C@@H](O)C2[C@]3(C)C(C[C@H]4OC(=O)[C@H](O)[C@]1(O)[C@@]24C)C(C)(O)C[C@H](O)[C@H]3O` (some centres not stated): the Potency result in assay [2] and in assay [3] was “inactive” in each case.
For the molecule `CC(C)CC(=O)OC[C@H]1O[C@@](COC(=O)CC(C)C)(O[C@H]2O[C@H](CO)[C@@H](O)[C@H](O)[C@H]2OC(=O)CC(C)C)[C@@H](OC(=O)CC(C)C)[C@@H]1O`, the Potency entry in assay [2] and in assay [3] was “inactive” each time.
`Clc1ccc(CN[C@H]2CCN(c3ncc(Br)cn3)C2)c(Cl)c1`: the Potency result in [2] and in assay [3] was “inactive” each time.
Regarding `C=C1[C@@H]2[C@H]3OC(=O)C(=C)[C@@H]3CC[C@@](C)(O)[C@@H]2C[C@@H]1O[C@@H]1O[C@H](CO)[C@@H](O)[C@H](O)[C@H]1O`, the Potency result in assay [2] and in assay [3] was “inactive” throughout.
In the case of `C=C1C(O[C@@H]2O[C@H](CO)[C@@H](O)[C@H](O)[C@@H]2O)CC2C(C)(C)C(O)CCC2(C)C1CC/C(C)=C\CO` (some centres not stated), the Potency entry in assay [2] and in assay [3] was “inactive” in each case.
Turning to `C=C(C)C(=O)O[C@H]1C[C@@](C)(OC(C)=O)[C@@]2(O)CC[C@@](C)(O)[C@H](OC(C)=O)[C@@]23OC(=O)C(COC)=C13`, the Potency entry in [2] and in [3] was “inactive” in each case.
On to `CCOC(=O)c1ccc(N(C)c2csc(-c3ccccc3)n2)cc1`, for which the Potency entry in assay [2] and in assay [3] was “inactive” throughout.
With `C[C@@H]1O[C@@H](O[C@H]2[C@H](OC(C#N)c3ccc(O)cc3)O[C@H](CO)[C@@H](O)[C@@H]2O)[C@H](O)[C@H](O)[C@H]1O` (some centres not stated), the Potency entry in assay [2] and in [3] was “inactive” each time.
As for `CC(C)CC(=O)OC[C@H]1O[C@@](COC(=O)CC(C)C)(O[C@H]2O[C@H](CO)[C@@H](O)[C@H](O)[C@H]2O)[C@@H](OC(=O)CC(C)C)[C@@H]1OC(=O)CC(C)C`, the Potency result in assay [2] and in [3] was “inactive” in each case.
Regarding `C=Cc1cc(O)cc2nc(-c3ccc(O)c(F)c3)oc12`, the Potency entry in assay [2] and in assay [3] was “inactive” in each case.
Regarding `CN1C(=O)c2ccccc2NC(=O)[C@]12O[C@@H]2c1cccc(O)c1`, the Potency entry in [2] and in assay [3] was “inactive” in each case.
With `COc1ccc2c3c1O[C@H]1C[C@@H](O)C=C[C@@]31CCN(C)C2`, the Potency result in assay [2] and in assay [3] was “inactive” throughout.
For `COc1ccc(/C=C/C(=O)O[C@@H]2[C@@H](O)[C@H](C)O[C@@H](OC3C4C=COC(O[C@@H]5O[C@H](CO)[C@@H](O)[C@H](O)[C@H]5O)C4C4(CO)OC34)[C@@H]2O)cc1OC` (some centres not stated), the Potency result in assay [2] and in assay [3] was “inactive” throughout.
With `COC(=O)C1=C[C@@H](O)[C@@H](O)[C@H](O[C@@H]2O[C@H](COC(=O)/C=C/c3ccccc3)[C@@H](O)[C@H](O)[C@H]2O)C1`, the Potency entry in assay [2] and in assay [3] was “inactive” each time.
